697 NFkB inh: lowers PMA/ionomycin-induced NF-kB signal in 697 B cells; 697 B-cell NF-kB luciferase reporter, 16 h; inhibition, % at 4 µM; 330,000 compounds, 0.33% hits; in the data active = inhibition above about 35%
esBAF inh: blocks esBAF chromatin remodeling in mouse ES cells. Bmi1-luciferase knock-in reporter, 24 h; 100% = twice the neutral-well signal. 350,000 compounds, 2% hits. reporter increase, % at 12.5 µM; in the data active = activation above about 40%;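 note: 0% = median of the plate's neutral control wells and 100% = double that signal; a rise in the Bmi1 reporter signal indicates esBAF inhibition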
SMARCA2 act: increases SMARCA2 function in MMTV reporter cells | activation, % at 9.1 µM | 370,000 compounds, 1% hits | MG213 cells, MMTV-luciferase reporter, dexamethasone, overnight | AID 652017; in the data active = activation above about 7.8%;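 note: 0% = vehicle wells and 100% = reference activator wells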
Jurkat NFkB inh: inhibitors of the PMA/ionomycin-induced NF-kB reporter in Jurkat cells | PMA/ionomycin-induced NF-kB luciferase reporter, luminescence | inhibition, % at 4 µM | 330,000 compounds, 0.53% hits | AID 435003; in the data active = inhibition above about 50%
Gli-Sufu antag: blocks Gli-Sufu signaling in a luciferase reporter. Sufu-KO-LIGHT fibroblasts, Gli luciferase reporter luminescence. inhibition, % at 5 µM. 340,000 compounds, 0.74% hits;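 active = inhibition above about 55%, limit read from the data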;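 note: 0% = DMSO-treated cells and 100% = wells with medium but no cells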
Numbers without * were called inactive; / = no result shown. Most compounds without a hit are left out; they make up all but 3.3% or so of the library.

SMILES	697 NFkB inh	esBAF inh	SMARCA2 act	Jurkat NFkB inh	Gli-Sufu antag
CO[C@@H]1CN(C)C(=O)c2cc(NS(C)(=O)=O)ccc2OC[C@@H](C)N(C(=O)C2CCCCC2)C[C@@H]1C	/	-1	/	/	/
Fc1ccccc1/C=N/n1cc(-c2ccccc2)[nH]c1=S	-21	54*	-1	-26	-28
COc1cccc(-c2cc(C(=O)NCC3CCCO3)on2)c1 (stereo not given)	-44	56*	1	-27	-25
CO[C@H]1CN(C)C(=O)c2cc(NC(=O)c3ccc4c(c3)OCO4)ccc2OC[C@H](C)N(CCC(F)(F)F)C[C@H]1C	/	8	/	/	/
COc1ccc(/C=N/NC(=O)c2cccs2)c2ccccc12	-26	56*	4	-33	-18
c1ccc(CN2CCN(c3ncccn3)CC2)cc1	3	2	-1	9	-3
CC(C)C#Cc1ccc2c(c1)O[C@@H](CN(C)C(=O)c1cccnc1)[C@H](C)CN([C@@H](C)CO)S2(=O)=O	/	5	/	/	/
COc1cccc(NC(=O)N[C@@H]2C=C[C@@H](CC(=O)Nc3ccc(-c4ccccc4)cc3)O[C@H]2CO)c1	/	7	/	/	/
O=C(C[C@@H]1CC[C@@H](NC(=O)C2CC2)[C@H](CO)O1)NC1CCC1	/	-5	/	/	/
CN1CCN(C(=O)c2cc(COc3ccccc3)on2)[C@@H](c2ccccc2)C1	-156	64*	6	-118	-59
CC1(C)C2([N+](=O)[O-])CN3CC1([N+](=O)[O-])CN(C2)C3c1ccccc1 (stereo not given)	-5	/	-2	2	1
O=C(c1cc(-c2ccccc2O)on1)N1CCOCC1	-21	51*	3	-62	-5
Cc1cc(=O)oc2cc(OCC(=O)N/N=C/c3ccccc3O)ccc12	12	-5	-4	2	27
O=C(c1cccnc1)N1C[C@@H]2[C@H](c3ccccc31)[C@@H](CO)N2CC1CCCCC1	/	-2	/	/	/
O=C(COc1ccc(F)cc1)c1ccc2c(c1)CCCC2	-103	42*	-3	-84	7
Cc1c(-c2ccccc2)nnn1-c1ccc(F)cc1F	-61	51*	2	-65	-70
O=C(NCCN1C(=O)C2C3C=CC(C3)C2C1=O)Nc1ccc(Br)cc1 (stereo not given)	-51	62*	3	-68	-86
COc1ccc(-c2ccc(SCC(=O)NC3CCCC3)nn2)cc1	/	32	-4	/	/
C[C@@H]1CCCCO[C@@H](CN(C)C(=O)Nc2ccc(C(F)(F)F)cc2)[C@H](C)CN([C@H](C)CO)C(=O)c2cc(NC(=O)Nc3ccccc3)ccc2O1	/	6	/	/	/
C[C@@H]1CN([C@H](C)CO)C(=O)Cc2cc(NC(=O)CCC(F)(F)F)ccc2O[C@@H]1CN(C)Cc1ccc2c(c1)OCO2	/	-5	/	/	/
COc1ccccc1NC(=O)Nc1ccc2c(c1)C(=O)N(C)C[C@@H](OC)[C@H](C)CN[C@@H](C)CO2	/	1	/	/	/
Cc1ccc(S(=O)(=O)N[C@H]2CC[C@@H](CCNC(=O)Nc3ccc(Cl)cc3)O[C@H]2CO)cc1	/	45*	/	/	/
c1ccc(Cn2ccnc2-c2ccco2)cc1	-30	56*	-1	-23	-12
CC(=O)c1ccc(NC(=O)c2cccc(S(=O)(=O)N3CCN(C)CC3)c2)cc1	-17	58*	2	-24	-59
CCCCn1nnc(NC(=O)c2cc3ccccc3o2)n1	-10	59*	4	-63	5
SMILES	697 NFkB inh	esBAF inh	SMARCA2 act	Jurkat NFkB inh	Gli-Sufu antag
COc1ccc(Cl)c(Cn2c(NCc3ccco3)nc3c2c(=O)n(C)c(=O)n3C)c1	-8	/	2	11	70*
Cc1cc(C)nc(Nc2n[nH]c(-c3ccc(N)cc3)n2)n1	-69	11	6	-104	-88
CCc1ccc(/C(C)=N\Nc2ccc([N+](=O)[O-])cc2)cc1	-32	44*	2	-45	-27
CCc1cc2c(=O)c(-c3cnn(-c4ccccc4)c3)coc2c(CN2CCOCC2)c1O	-1	54*	-3	-11	6
C[C@@H]1CN([C@@H](C)CO)C(=O)c2cccc(NC(=O)C3CCOCC3)c2O[C@@H]1CN(C)C(=O)Nc1cccc2ccccc12	/	3	/	/	/
CC(C(=O)N1CCCCC1)n1sc2ccccc2c1=O (stereo not given)	-15	50*	6	-36	-5
Cc1cc(C)cc(NC(=S)NC2CC3CCC(C2)N3Cc2ccco2)c1 (stereo not given)	13	/	-4	18	5
Cc1ccc(C(=O)c2ccccc2C(=O)OCC(=O)NC(C)(C)C)cc1	8	-4	-1	-10	-1
O=C(c1ccncc1)N1C[C@H]2[C@@H](c3ccccc31)[C@@H](CO)N2C(=O)Nc1ccc(F)cc1	/	6	/	/	/
